The target in experiment [1] is M-phase phosphoprotein 8 (Homo sapiens) (UniProt Q99549). As to the kind of experiment: qHTS Validation Assay for Inhibitors for MPP8 Chromodomain Interactions with Methylated Histone Tails (AID 488949). Note: nearly all actives have a fitted effect of over 55% in size. Note: potency is the fitted concentration of half-maximal effect. Put shortly: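 AlphaScreen read-out: streptavidin donor and nickel chelate acceptor beads (final 10 ug/mL), 30 min in the dark at RT. Complex of 50 nM MPP8 and 50 nM b-H3(1-18)K9me3 peptide had been exposed to compounds for 30 min beforehand.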
Sequence of M-phase phosphoprotein 8 (Homo sapiens) (Q99549 whole entry, looked up): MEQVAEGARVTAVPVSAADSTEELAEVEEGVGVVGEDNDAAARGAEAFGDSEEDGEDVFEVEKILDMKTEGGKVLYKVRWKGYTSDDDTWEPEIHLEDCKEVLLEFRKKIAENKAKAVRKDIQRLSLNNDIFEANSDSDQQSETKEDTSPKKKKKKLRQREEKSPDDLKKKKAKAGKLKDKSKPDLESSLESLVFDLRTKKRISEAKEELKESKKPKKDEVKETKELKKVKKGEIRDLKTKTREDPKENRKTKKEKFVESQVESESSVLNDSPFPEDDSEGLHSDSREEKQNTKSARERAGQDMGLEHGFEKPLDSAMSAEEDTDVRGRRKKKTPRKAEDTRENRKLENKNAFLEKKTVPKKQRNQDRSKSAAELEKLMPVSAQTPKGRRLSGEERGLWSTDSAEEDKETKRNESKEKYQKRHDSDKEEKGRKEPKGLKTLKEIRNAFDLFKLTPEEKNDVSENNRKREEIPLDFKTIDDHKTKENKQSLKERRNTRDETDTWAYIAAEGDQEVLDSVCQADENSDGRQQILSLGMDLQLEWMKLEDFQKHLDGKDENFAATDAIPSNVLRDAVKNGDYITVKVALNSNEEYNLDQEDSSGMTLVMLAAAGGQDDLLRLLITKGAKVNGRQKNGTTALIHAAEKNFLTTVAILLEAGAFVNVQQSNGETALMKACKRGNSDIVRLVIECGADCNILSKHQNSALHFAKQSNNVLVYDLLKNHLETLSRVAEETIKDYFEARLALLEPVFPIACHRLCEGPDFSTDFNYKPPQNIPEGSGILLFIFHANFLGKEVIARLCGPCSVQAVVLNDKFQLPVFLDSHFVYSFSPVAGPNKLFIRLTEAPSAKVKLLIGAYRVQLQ
On the technique in general: In qHTS, concentration-response curves come from the screen itself.

Experiment [2] is described as follows: Nrf2 qHTS screen for inhibitors: Validation (AID 493153; active = well fitted inhibition curve with a large enough effect in the main read-out, with a control signal flat, not every such curve was filed as active). Particulars: viability change: measured here: cytotoxicity max response. The essentials:
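A549 cells carrying ARE-firefly luciferase reporter, 5000 cells/well in 5% FBS OPTI-MEM, treated with compound over a concentration series for 18-24 h at 37 C. Luciferase luminescence gave Nrf2 activity; CellTiter-Fluor fluorescence gave viability.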

The nature of experiment [3]: Inducers of the Endoplasmic Reticulum Stress Response (ERSR) in human glioma: Validation (AID 504836). Note: 0% is about no effect. Put shortly: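 ERSR induction read as luciferase luminescence (Bright-Glo, 10 min at room temperature) in stably transfected human U87-MG glioma cells exposed to compounds for 16 h, using GRP78 as sensor.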
For experiment [4], the target named is D(1A) dopamine receptor (Homo sapiens) (UniProt P21728). As to the kind of experiment: HTS Assay for Allosteric Agonists of the Human D1 Dopamine Receptor: Primary Screen for Potentiators (AID 488982). Note: 0% is about no effect. Put shortly:
(§1)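 Calcium flux in an inducible, force-coupled HEK293 Trex D1 line (overnight at 30 C): agonist mode is the 180 s kinetic read after compound; potentiator mode is the following 180 s read after dopamine at EC20.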

The nature of experiment [5]: Validation screen for small molecules that induce genotoxicity in human embryonic kidney (HEK293T) cells expressing luciferase-tagged ELG1 (AID 493106). Note: 0% is about no effect. The essentials: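 HEK293T cells expressing luciferase-tagged ELG1, 2,000 cells/well, exposed to compound 16 hr at 37 °C, 5% CO2. Luciferase read after ONE-Glo, 30 min at room temperature; increased signal indicates genetic stress.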

The target in experiment [6] is Chromobox protein homolog 1 (Homo sapiens) (UniProt P83916). Briefly: qHTS Validation Assay for Inhibitors of HP1-beta Chromodomain Interactions with Methylated Histone Tails (AID 488953). Note: nearly all actives have a fitted effect of over 50% in size. Note: potency is the fitted concentration of half-maximal effect. Put shortly: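 HP1-beta (50 nM) preformed 30 min with biotinylated H3(1-18)K9me3 peptide (50 nM) in PBS pH 7.4, 0.01% Tween-20. Compounds added for 30 min at room temperature. Complex disruption read by AlphaScreen with streptavidin donor/nickel chelate acceptor beads (10 ug/mL each).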
Sequence of Chromobox protein homolog 1 (Homo sapiens) (P83916 whole entry, looked up): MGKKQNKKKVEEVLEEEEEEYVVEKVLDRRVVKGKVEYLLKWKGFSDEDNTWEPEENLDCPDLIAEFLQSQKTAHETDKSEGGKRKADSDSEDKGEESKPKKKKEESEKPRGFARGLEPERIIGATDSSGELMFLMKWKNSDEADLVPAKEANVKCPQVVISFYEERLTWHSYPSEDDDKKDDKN

The target of experiment [7] is Methanococcus maripaludis chaperonin (MmCpn) (UniProt Q6LX38). Briefly: High-Throughput Screening for Modulators of Cytosolic Chaperonin Activity: MmCpn Primary Screen (AID 488978).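 Note: 50 nM MmCpn enzyme hydrolysing 30 µM ATP at 37 °C; 0% is about no effect.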 The essentials:
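ADP formation read by HTRF Transcreener, 665/590 nm emission after 320 nm excitation. Enzyme: archaeal chaperonin at 50 nM final; substrate ATP 30 uM final; 10 min, 37C, after 5 min compound preincubation at RT.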

Experiment [8] addresses Transient receptor potential cation channel subfamily V member 1 (Homo sapiens) (UniProt Q8NER1). As to the kind of experiment: HTS Assay for Compounds that Act as Enhancers of the Vanilloid Receptor 1 (AID 488979). Note: 0% is about no effect. Put shortly: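 Calcium influx kinetics via Fluo-8 (480/520 nm) in TRPV1-expressing cells, 2000/well cultured overnight at 35.5C. Compound-alone read 3 min (agonist phase), followed by EC20 capsaicin challenge for 2 min (enhancer phase).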

In experiment [9] the target is Thyrotropin receptor (Homo sapiens) (UniProt P16473). Briefly: qHTS Assay for Antagonists of the Thyroid Stimulating Hormone Receptor (AID 488980). Note: series mostly up to about 58 µM; 0% is about no effect. Put shortly: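 TSHR-HEK293 cells; 70 uM RO 20-1724 PDE inhibitor; compound + EC80 TSH (4 nM final); anti-cAMP cryptate antibody/cAMP-d2 in lysis buffer, 30 min RT; HTRF 665/620 nm read.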
Sequence of Thyrotropin receptor (Homo sapiens) (P16473 whole entry, looked up): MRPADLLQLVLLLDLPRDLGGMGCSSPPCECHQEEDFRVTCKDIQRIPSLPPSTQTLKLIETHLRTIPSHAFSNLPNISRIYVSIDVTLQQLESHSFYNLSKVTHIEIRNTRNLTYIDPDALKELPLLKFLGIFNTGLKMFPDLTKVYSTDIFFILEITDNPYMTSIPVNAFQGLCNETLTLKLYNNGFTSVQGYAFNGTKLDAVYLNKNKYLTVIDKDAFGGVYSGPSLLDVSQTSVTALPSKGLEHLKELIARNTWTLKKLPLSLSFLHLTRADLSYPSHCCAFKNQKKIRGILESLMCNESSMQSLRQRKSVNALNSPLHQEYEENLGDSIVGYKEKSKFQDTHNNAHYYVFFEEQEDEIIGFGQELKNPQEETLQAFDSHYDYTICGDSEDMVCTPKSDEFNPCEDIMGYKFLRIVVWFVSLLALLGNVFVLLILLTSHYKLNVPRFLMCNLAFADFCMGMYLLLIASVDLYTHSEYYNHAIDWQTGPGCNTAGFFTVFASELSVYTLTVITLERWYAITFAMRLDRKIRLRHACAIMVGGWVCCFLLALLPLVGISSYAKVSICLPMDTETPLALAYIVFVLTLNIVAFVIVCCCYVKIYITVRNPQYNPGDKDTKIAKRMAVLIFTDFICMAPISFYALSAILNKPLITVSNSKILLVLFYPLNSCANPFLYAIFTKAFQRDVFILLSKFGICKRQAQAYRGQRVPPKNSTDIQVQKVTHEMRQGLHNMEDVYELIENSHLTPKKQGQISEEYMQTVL
In experiment [10] the target is D(1A) dopamine receptor (Homo sapiens) (UniProt P21728). Briefly: HTS Assay for Allosteric Agonists of the Human D1 Dopamine Receptor: Primary Screen for Agonists (AID 488981). Note: 0% is about no effect. The essentials: as §1
Sequence of D(1A) dopamine receptor (Homo sapiens) (P21728 whole entry, looked up): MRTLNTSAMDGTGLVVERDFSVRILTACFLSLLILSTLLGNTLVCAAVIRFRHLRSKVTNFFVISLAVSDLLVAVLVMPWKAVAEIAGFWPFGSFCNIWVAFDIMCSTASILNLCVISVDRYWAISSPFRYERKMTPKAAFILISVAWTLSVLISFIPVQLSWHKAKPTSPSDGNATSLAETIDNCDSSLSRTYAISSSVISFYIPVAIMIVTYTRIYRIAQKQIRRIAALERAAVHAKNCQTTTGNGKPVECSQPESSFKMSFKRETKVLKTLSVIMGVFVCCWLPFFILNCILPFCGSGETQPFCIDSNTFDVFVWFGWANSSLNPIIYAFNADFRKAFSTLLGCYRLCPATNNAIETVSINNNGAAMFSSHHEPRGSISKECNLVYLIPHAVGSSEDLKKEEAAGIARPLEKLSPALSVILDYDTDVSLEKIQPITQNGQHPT
For experiment [11] the target is unchanged. Briefly: HTS Assay for Allosteric Agonists of the Human D1 Dopamine Receptor: Primary Screen for Antagonists (AID 488983).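 Note: calcium flux response to an EC80 dopamine challenge measured with no-wash dye; % is set by controls: 0 for no effect and ±100 for the full control effect; nearly all actives have a fitted effect of over 65% in size.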 The essentials: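 Tetracycline-induced HEK293 T-REx D1 line, force-coupled to calcium flux, read with no-wash calcium dye. Compound added after 10 s baseline, read 180 s for agonism, then EC80 dopamine added and read a further 180 s.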

For experiment [12], the target named is ATPase family AAA domain-containing protein 5 (Homo sapiens) (UniProt Q96QE3). Briefly: Validation screen for small molecules that inhibit ELG1-dependent DNA repair in human embryonic kidney (HEK293T) cells expressing luciferase-tagged ELG1 (AID 493107).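 Note: cells co-treated with the DNA-damaging agent 5-fluorouridine alongside compound; series mostly up to about 46 µM; % is set by controls: 0 for no effect and ±100 for the full control effect; inhibitors lower the ELG1-luciferase luminescence signal; nearly all actives have a fitted effect of over 70% in size.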 Put shortly: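 HEK293T cells expressing luciferase-tagged ELG1, 2,000 per well, treated with 5-fluorouridine plus compound for 16 h at 37 C. ONE-Glo luminescence after 30 min at room temperature reports ELG1 reporter level.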

Experiment [13] concerns the target Galactokinase (Homo sapiens) (UniProt P51570). Briefly: qHTS Validation Assay for Inhibitors of Human Galactokinase (GALK) (AID 493189). Note: 0% is about no effect. The essentials:
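Luminescence from leftover ATP (Kinase-Glo Plus, 10 min) served as read-out after a 1 h room-temperature reaction of 5 nM GALK, 100 uM galactose and 35 uM ATP at pH8.0.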

Experiment [14] is described as follows: Validation screen for small molecules that induce DNA re-replication in SW480 colon adenocarcinoma cells (AID 504364). Note: 0% is about no effect. The essentials: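 SW480 cells (250/well) exposed 48 h at 37 C, 5% CO2, then Hoechst-stained 40 min. Nuclear DNA content imaged by fluorescence scanning (405 nm excitation, 500-530 nm emission); re-replication scored as increased nuclei with elevated intensity.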

The target of experiment [15] is Peptidyl-prolyl cis-trans isomerase NIMA-interacting 1 (Homo sapiens) (UniProt Q13526). As to the kind of experiment: qHTS Validation Assay to Find Inhibitors of Pin1 (AID 504536; active = well fitted inhibition curve with a large enough effect in the polarisation, with a control signal flat, not every such curve was filed as active; the % refers to the polarisation;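 note: 0% = full Pin1 enzyme wells and -100% = no-enzyme wells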). The essentials: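 Fluorescence polarization competition: compounds (titration) displace HiFluor-488-labeled Pin1-1b peptide from Pin1 (0.3 uM final) in pH 7.5 HEPES buffer with DTT, 10 min at room temperature; %Activity normalized to no-enzyme wells, curves fitted.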

Experiment [16] deals with Phosphoglycerate kinase, glycosomal (Trypanosoma brucei brucei) (UniProt P07378). Briefly: qHTS Validation Assay to Find Inhibitors of Phosphoglycerate Kinase (AID 504547).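 Note: control wells lack PGK and mark full inhibition.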 The essentials:
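Inhibition of the enzyme is judged by a Kinase-Glo Plus luminescent signal following a one-hour incubation at room temperature. Because 1,3-BPG is unstable, it is made in situ by GAPDH at 100nM final; no-PGK wells define the baseline.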

The target in experiment [17] is phosphoglycerate mutase (Leishmania major) (UniProt Q4Q090). As to the kind of experiment: qHTS Validation Assay to Find Inhibitors of Phosphoglycerate Mutase (AID 504548). Note: series mostly up to about 58 µM; % is set by controls: 0 for no effect and ±100 for the full control effect. The essentials: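 Lm PGAM at 1.25 nM final with substrate in 100 mM TEA pH 7.6, 5 mM MgCl2, 0.01% Tween-20; 45 min at room temperature. Kinase-GloPlus added, 10 min, end-point luminescence read.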
Sequence of phosphoglycerate mutase (Leishmania major) (Q4Q090 1-553): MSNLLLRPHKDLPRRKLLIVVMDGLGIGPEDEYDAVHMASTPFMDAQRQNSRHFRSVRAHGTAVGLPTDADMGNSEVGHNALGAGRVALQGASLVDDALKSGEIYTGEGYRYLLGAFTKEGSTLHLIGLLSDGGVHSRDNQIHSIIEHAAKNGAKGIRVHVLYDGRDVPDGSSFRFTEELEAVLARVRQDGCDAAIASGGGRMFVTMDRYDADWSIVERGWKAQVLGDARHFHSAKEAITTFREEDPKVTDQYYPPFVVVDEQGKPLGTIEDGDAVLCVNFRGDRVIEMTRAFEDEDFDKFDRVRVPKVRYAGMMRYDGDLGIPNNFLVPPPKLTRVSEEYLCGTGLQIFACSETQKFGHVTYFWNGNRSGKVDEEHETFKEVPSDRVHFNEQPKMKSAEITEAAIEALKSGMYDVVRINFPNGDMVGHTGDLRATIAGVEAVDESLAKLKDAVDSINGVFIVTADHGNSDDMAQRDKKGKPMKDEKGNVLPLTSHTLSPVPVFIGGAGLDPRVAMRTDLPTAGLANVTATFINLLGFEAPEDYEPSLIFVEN

Experiment [18] concerns the target ATP-dependent 6-phosphofructokinase (Trypanosoma brucei brucei) (UniProt O15648). Briefly: qHTS Assay to Find Inhibitors of T. brucei phosphofructokinase: hit validation (AID 492961).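 Note: luminescence reports ADP formed as PFK phosphorylates fructose-6-phosphate with ATP; series mostly up to about 51 µM; % is set by controls: 0 for no effect and ±100 for the full control effect.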 The essentials:
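ADP-Glo luminescence read-out of ADP formed by 1.25 nM PFK from 0.1 mM ATP and 0.5 mM F6P (TEA pH 8.0, 45 min, RT). Compounds titrated; activity normalized to no-enzyme and full-enzyme controls.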

For experiment [19], the target named is Tyrosyl-DNA phosphodiesterase 1 (Homo sapiens) (UniProt Q9NUW8). Briefly: Confirmation Assay for Inhibitors of Tyrosyl-DNA Phosphodiesterase (TDP1) (AID 489007). Note: potency is the fitted concentration of half-maximal effect; nearly all actives have a fitted effect of over 40% in size. Conditions: recombinant human TDP1 enzymatic activity, dose-response. The essentials: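 Recombinant human Tdp1 (1 nM final), expressed in E. coli, preincubated 15 min with compound. Then 15 nM 5'-biotin/3'-phosphotyrosine-FITC DNA substrate added for 5 min at room temperature. AlphaScreen beads (10 ug/ml) added for 10 min; cleavage gives signal loss.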

Values joined by “and” are separate entries in the source; they are usually repeats but may differ in a detail not shown here. Equal values may be shown once. Records with an inconclusive call do not appear. Active and inactive are the calls of the source. Unless noted, calls come from the whole dose curve; as a rule, active = well fitted curve in the direction sought with a large enough effect; inconclusive = small, poorly fitted or top-dose-only effect, or another doubt; inactive = no such curve, though single readings can be large; an effect the other way counts as inactive or inconclusive.

Sequence of Methanococcus maripaludis chaperonin (MmCpn) (Q6LX38 1-543): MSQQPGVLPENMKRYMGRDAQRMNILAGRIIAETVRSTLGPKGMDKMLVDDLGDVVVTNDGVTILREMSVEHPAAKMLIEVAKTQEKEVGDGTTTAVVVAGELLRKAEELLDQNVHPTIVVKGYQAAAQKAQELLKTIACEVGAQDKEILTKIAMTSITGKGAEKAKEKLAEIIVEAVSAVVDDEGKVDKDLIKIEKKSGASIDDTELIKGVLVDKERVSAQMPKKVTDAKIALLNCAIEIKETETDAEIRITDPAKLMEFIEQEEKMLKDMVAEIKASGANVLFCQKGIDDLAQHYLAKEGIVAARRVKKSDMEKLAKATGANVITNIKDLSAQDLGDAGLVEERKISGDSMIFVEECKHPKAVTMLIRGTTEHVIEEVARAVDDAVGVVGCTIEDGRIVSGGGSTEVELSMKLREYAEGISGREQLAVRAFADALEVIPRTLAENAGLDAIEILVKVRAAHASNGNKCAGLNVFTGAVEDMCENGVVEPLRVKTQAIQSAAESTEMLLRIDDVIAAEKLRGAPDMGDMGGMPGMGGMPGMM
Sequence of Transient receptor potential cation channel subfamily V member 1 (Homo sapiens) (Q8NER1 whole entry, looked up): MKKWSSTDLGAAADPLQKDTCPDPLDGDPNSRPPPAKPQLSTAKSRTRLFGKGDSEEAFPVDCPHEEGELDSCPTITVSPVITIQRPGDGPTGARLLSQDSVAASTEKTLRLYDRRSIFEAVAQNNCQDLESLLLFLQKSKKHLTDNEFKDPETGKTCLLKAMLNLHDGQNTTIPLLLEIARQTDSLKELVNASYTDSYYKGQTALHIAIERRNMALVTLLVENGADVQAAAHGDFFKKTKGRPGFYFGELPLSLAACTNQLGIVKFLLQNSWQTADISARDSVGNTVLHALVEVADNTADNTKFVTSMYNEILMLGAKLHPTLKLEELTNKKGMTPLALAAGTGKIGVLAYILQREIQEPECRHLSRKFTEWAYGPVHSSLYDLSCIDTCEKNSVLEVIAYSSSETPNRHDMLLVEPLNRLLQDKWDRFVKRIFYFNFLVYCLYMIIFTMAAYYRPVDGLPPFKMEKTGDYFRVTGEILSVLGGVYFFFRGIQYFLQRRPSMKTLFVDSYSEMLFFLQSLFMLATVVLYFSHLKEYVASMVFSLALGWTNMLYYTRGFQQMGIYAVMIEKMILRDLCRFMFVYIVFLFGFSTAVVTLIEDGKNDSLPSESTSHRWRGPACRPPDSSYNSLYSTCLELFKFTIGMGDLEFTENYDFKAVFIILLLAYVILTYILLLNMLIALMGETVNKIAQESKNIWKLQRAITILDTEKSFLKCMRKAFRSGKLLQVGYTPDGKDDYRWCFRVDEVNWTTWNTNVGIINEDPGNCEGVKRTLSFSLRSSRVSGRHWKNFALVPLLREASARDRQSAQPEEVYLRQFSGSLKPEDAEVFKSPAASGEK
Sequence of Phosphoglycerate kinase, glycosomal (Trypanosoma brucei brucei) (P07378 whole entry, looked up): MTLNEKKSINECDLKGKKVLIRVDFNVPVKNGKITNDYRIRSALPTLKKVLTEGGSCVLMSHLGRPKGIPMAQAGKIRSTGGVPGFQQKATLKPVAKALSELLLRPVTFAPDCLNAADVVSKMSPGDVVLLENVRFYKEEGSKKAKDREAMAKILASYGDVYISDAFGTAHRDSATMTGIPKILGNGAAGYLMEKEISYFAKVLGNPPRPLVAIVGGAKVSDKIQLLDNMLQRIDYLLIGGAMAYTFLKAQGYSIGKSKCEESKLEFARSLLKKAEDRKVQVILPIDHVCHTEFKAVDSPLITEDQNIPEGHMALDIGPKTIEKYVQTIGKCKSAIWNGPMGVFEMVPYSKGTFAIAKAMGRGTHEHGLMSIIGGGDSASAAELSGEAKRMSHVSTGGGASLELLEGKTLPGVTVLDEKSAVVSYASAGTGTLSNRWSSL
Sequence of Galactokinase (Homo sapiens) (P51570 whole entry, looked up): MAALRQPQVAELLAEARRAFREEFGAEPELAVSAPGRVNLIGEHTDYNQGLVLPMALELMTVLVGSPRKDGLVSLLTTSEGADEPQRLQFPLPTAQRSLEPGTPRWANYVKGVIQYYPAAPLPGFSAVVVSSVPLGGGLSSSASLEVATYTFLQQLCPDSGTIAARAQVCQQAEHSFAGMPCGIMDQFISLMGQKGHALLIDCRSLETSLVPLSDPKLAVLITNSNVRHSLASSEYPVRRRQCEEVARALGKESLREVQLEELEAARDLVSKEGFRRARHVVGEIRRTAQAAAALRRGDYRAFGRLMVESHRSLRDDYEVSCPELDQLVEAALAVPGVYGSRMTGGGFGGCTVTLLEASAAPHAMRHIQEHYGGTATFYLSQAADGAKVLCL

For `CN=C(NC#N)NCCSCc1nc[nH]c1C`, the Potency entry in experiment [1] was “inactive”. In [2], the call was inactive and the viability change was found to be 0.983%. The molecule was called inactive in experiment [3].
Consider `CC(C)C[C@H]1C(=O)N2CCC[C@H]2[C@]2(O)O[C@](NC(=O)[C@@H]3C=C4c5cccc6[nH]c(Br)c(c56)C[C@H]4N(C)C3)(C(C)C)C(=O)N12`, for which the outcome in experiment [4], in [5] and in [3] was inactive.
Take `CN(C)C(=O)Oc1ccc[n+](C)c1`: in experiment [1], the Potency entry was “inactive”. In [6], the Potency is 0.0067 µM (active). Moreover, in experiment [3], the molecule was classed as inactive.
With `CC(=O)N1CCN(c2ccc(OC[C@H]3CO[C@](Cn4ccnc4)(c4ccc(Cl)cc4Cl)O3)cc2)CC1`, the Potency in [1] and in [6] was 39.8 µM (active) each time. For the same molecule, the call in experiment [5] and in [3] was inactive.
With `CC(C)N(CCC(C(N)=O)(c1ccccc1)c1ccccn1)C(C)C` (stereo not drawn), the Potency result in experiment [1], in [6] and in [10] was “inactive” throughout. The call in [7], in [8], in [9], in experiment [4], in experiment [11] and in [5] was inactive. Further, the call in experiment [12], in [2], in experiment [13], in experiment [14], in experiment [15] and in experiment [16] was inactive. Also, the result in experiment [17] and in experiment [3] was inactive. For the same molecule, in [2], the viability change is 0% and 10.1%.
Regarding `CN1C(=O)CCS(=O)(=O)C1c1ccc(Cl)cc1` (stereo not drawn), the Potency entry in experiment [1], in [6] and in [10] was “inactive” in each case. For the same molecule, the molecule was called inactive in experiment [7], in [8], in [9], in experiment [4], in experiment [11] and in [5]. The molecule was called inactive in [12], in experiment [2], in experiment [13], in experiment [14], in [15] and in experiment [16]. For the same molecule, the molecule was called inactive in experiment [17] and in [3]. Besides, in [2], the viability change was -1.88%.
For the molecule `O=C1c2ccccc2C(=O)C1C(=O)C(c1ccccc1)c1ccccc1`, the molecule was classed as inactive in [18].
Still for that read-out and setting: the entry for `CNC(C)(C)Cc1ccccc1` is “inactive”.
For the molecule `Oc1ccc(Cl)cc1`, the outcome in [18] was inactive.
On the same count and under the same terms, the entry for `COP(=S)(OC)Oc1ccc(S(=O)(=O)N(C)C)cc1` is “inactive”.
Still for that read-out and setting: the entry for `CCCCCCC(=O)CCCCCC/C=C/C[C@@H](O)[C@H](O)[C@@](N)(CO)C(=O)O` is “inactive”.
On to `CCCCC/C=C\C/C=C\C/C=C\C/C=C\CCCC(=O)NCC(=O)O`, for which the Potency result in [1] and in [10] was “inactive” in each case. For the same molecule, the Potency in [6] was 44.7 µM (active); in experiment [19] it was 28.2 µM (active). In addition, the result in [7], in experiment [8], in experiment [4], in [11], in experiment [5] and in experiment [12] was inactive. In addition, the molecule was called inactive in experiment [2], in experiment [13], in experiment [14], in experiment [17] and in [3]. The viability change in experiment [2] came out at 2.11%.
In the case of `CCOP(=S)(OCC)Oc1ccc2c(C)c(Cl)c(=O)oc2c1`, the molecule was called inactive in experiment [18].
`Clc1cccc(SC2CCNCC2)n1`: the call in experiment [18] was inactive.
